Bioassay records (PubChem)
An excerpt weighted towards active compounds, which were near 3.1% of everything screened.
PGE2 EP2 inh – human EP2 receptor antagonists, primary screen, TR-FRET cAMP, C6 glioma cells. Prostaglandin E2 receptor EP2 subtype (Homo sapiens), P43116. inhibition, % at 25 µM. C6 glioma cells expressing human EP2; cells stimulated with saturating PGE2. 260,000 tested, 0.52% active;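 active = percent inhibition above 40 after rounding to a whole number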;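 note: rat C6 glioma host cells with rolipram phosphodiesterase inhibitor present; the protocol text gives 20 µM as final concentration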
KCC2 mod – KCC2 cotransporter modulators, thallium flux, primary screen, cell-based, HEK293 KCC2, FluoZin-2 fluorescence, MLSMR; Solute carrier family 12 member 5 (Homo sapiens), Q9H2X9; KCC2 cells, thallium flux FluoZin-2 fluorescence; B-score of Tl+ flux slope (higher = more flux/activation; lower = inhibition) at 10 µM; 190,000 tested, 2.2% active; AID 1456, 2008;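 active = thallium flux slope and its plate-corrected score both differing from the plate sample mean at a set confidence after two filtering rounds, in either direction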;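 note: slope of fluorescence scaled to starting intensity during 10 to 20 s after thallium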
S1P3 antag – S1P3 receptor antagonists, primary screen, cell-based; Sphingosine 1-phosphate receptor 3 (Homo sapiens), Q99500; CHO S1P3 NFAT-BLA reporter, FRET fluorescence, antagonist mode; inhibition, % at 4.98 µM; 170,000 tested, 0.27% active; AID 485, 2006;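 active = inhibition above the plate cutoff, the mean inhibition of test wells on that plate plus 3 SD, cut at about 28% in these data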;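 note: cells challenged with S1P at its EC80 of 0.8 µM; blue over green emission ratio from cleaved BLA substrate after 4 h stimulation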
EP2 mod – EP2 receptor modulators, cAMP readout, primary screen, cell-based, HTRF cAMP, PGE2 stimulation; EP2-expressing cells, cAMP HTRF FRET, PGE2 co-stimulation; induction, % at 25 µM; 260,000 tested, 0.83% active; AID 940, 2007;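 active = compounds whose cAMP rise, as percent of the full-agonist control response, exceeds 60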;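 note: rat C6 glioma line stably carrying human EP2 under a CMV promoter; the protocol text gives 20 µM as final concentration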
KCC2 sec1 – KCC2 modulators in sodium-free buffer, confirmation, cell-based, HEK293 KCC2, thallium flux, secondary assay; FluoZin2 fluorescence; hits give high values; normalised thallium flux (F/F0 slope) at 10 µM; shares compounds with KCC2 mod; 3,700 tested, 15% active;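 active = thallium flux slope above the same plate's solvent-only control mean plus 3 SD; inconclusive = the two replicate wells disagree; inactive = no significant difference from solvent-only control wells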
KCC2 bumet counter – thallium flux persisting under bumetanide in KCC2 cells, confirmation, counter-screen for KCC2 modulator project, cell-based, HEK293 KCC2, FluoZin2, secondary assay 3; shares compounds with KCC2 mod; 3,700 tested, 49% active; normalized thallium flux at 10 µM; HEK293-KCC2 + bumetanide/ouabain; hits give high values;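 active = thallium entry rate above the same plate's blocked-transporter control wells by more than 3 SD; inconclusive = the two repeat wells disagree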;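 note: raw slope of fluorescence over initial fluorescence between 10 and 20 s after thallium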
KCC2 secondary2 – KCC2 modulators without ouabain present, confirmation, cell-based, HEK293 KCC2, thallium flux, FluoZin2, secondary assay 2. thallium flux FluoZin2 fluorescence; actives lie on both sides; F/F0 rise rate, 10–20 s post-thallium. normalized thallium flux at 10 µM. 3,700 tested, 23% active. shares compounds with KCC2 mod;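 active = thallium flux slope more than 3 SD above or below the plate's solvent-only control mean, mostly below; inconclusive = the two repeat wells disagreed; inactive = no significant shift from solvent-only controls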
HEK counter1 – thallium flux modulation in parental HEK cells, confirmation, counter-screen for KCC2 modulator project, cell-based, counterscreen 1 | 3,700 tested, 46% active | AID 1716, 2009 | shares compounds with KCC2 mod | thallium flux rate (normalised fluorescence) at 10 µM | HEK293 parental cells, thallium flux FluoZin2, ouabain; baseline-ratio fluorescence slope, 10–20 s after thallium;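 active = thallium flux rate significantly above the same plate's solvent-only control wells, beyond their mean plus 3 SD; inconclusive = the two replicate wells gave conflicting results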
KCC2 retest ouab – KCC2 inhibitors and activators, ouabain retest, confirmation, HEK-KCC2 cells. shares compounds with KCC2 mod. HEK293-KCC2, thallium flux FluoZin2 fluorescence; bidirectional: low = inhibitor, high = activator. raw Tl+ flux slope (below DMSO = inhibition, above = activation) at 10 µM. 3,700 tested, 48% active;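 active = thallium flux slope beyond 3 SD from same-plate DMSO control mean in most replicates, usually higher, sometimes lower; inconclusive = repeat tests gave conflicting results; inactive = no significant difference from controls in most replicates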;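 note: slope of initial-normalized fluorescence between seconds 10 and 20 after thallium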
HEK293 Tl flux2 – native HEK Tl+ uptake effects, second counter-screen – HEK cells, counterscreen 2, counter-screen for KCC2 modulator project, confirmation. shares compounds with KCC2 mod. HEK293 parental, thallium flux FluoZin-2 fluorescence slope. thallium flux slope at 10 µM. 3,700 tested, 33% active;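 active = thallium flux slope above the same plate's solvent-control mean plus 3 SD in both duplicate wells; inconclusive = duplicate wells that disagreed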;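 note: run without ouabain in cells lacking the KCC2 cotransporter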
Each line names hits and unclear results; the compound was inactive in the other large screens (follow-up assays come after a bar, where shown).

O=[N+]([O-])c1ccccc1/C=N/n1c(C2CCCCC2)n[nH]c1=S	KCC2 mod 11 | KCC2 sec1 inactive | KCC2 bumet counter 0.033 | KCC2 secondary2 inactive | HEK counter1 0.024 | KCC2 retest ouab 0.031 | HEK293 Tl flux2 0.019
O=C(NCC1COc2ccccc2O1)c1ccccc1 (configuration not stated)	none
O=c1cc(N2CCCCC2)c(-c2ccccc2)nn1Cc1ccc(Cl)cc1	none (no result: S1P3 antag)
Cc1ccc(NC(=O)COC(=O)/C=C/c2ccccc2)cc1S(=O)(=O)N1CCOCC1	KCC2 mod -4.07 | KCC2 sec1 inconclusive | KCC2 bumet counter inactive | KCC2 secondary2 0.0208 | HEK counter1 inconclusive | KCC2 retest ouab 0.0116 | HEK293 Tl flux2 inactive
N#Cc1c(-c2ccccc2Cl)cc(-c2ccccc2)[nH]c1=S	KCC2 mod 17.1 | KCC2 sec1 0.0152 | KCC2 bumet counter 0.028 | KCC2 secondary2 inactive | HEK counter1 0.0225 | KCC2 retest ouab 0.0348 | HEK293 Tl flux2 0.0135
Cc1nc(C(=O)NNC(=O)c2ccc(Cl)cc2)c(C(F)(F)F)o1	KCC2 mod 17 | KCC2 sec1 inactive | KCC2 bumet counter 0.03 | KCC2 secondary2 0.039 | HEK counter1 0.024 | KCC2 retest ouab 0.035 | HEK293 Tl flux2 0.02
CC1(C)Cc2c(C#N)c(NCCc3ccccc3)nc(-c3ccco3)c2CO1	none (no result: S1P3 antag) | KCC2 sec1 inactive | KCC2 bumet counter inactive | KCC2 secondary2 inactive | HEK counter1 inactive | KCC2 retest ouab inactive | HEK293 Tl flux2 inactive
O=C(CSc1nc2c(c(=O)n1-c1ccccc1)SCC2)N1CCN(c2ccccc2)CC1	KCC2 mod -7.6 | KCC2 sec1 inactive | KCC2 bumet counter inactive | KCC2 secondary2 inactive | HEK counter1 inactive | KCC2 retest ouab 0.012 | HEK293 Tl flux2 inconclusive
COc1ccc(/C=C(\CC(=O)O)c2nc3ccccc3s2)cc1O	none
O=C(NC1CCCC1)C(c1ccccc1F)N(Cc1ccco1)C(=O)Cc1cccs1 (configuration not stated)	none (no result: KCC2 mod, S1P3 antag)
Cc1ccc(C)c(/C=N/n2cc(-c3ccccc3)[nH]c2=S)c1	KCC2 mod 21 | KCC2 sec1 0.013 | KCC2 bumet counter 0.047 | KCC2 secondary2 inactive | HEK counter1 0.055 | KCC2 retest ouab 0.041 | HEK293 Tl flux2 0.014
S=c1[nH]nc(CSCCOc2ccc(Cl)cc2Cl)o1	KCC2 mod 162 | KCC2 sec1 inactive | KCC2 bumet counter 0.0565 | KCC2 secondary2 inconclusive | HEK counter1 0.0331 | KCC2 retest ouab 0.0559 | HEK293 Tl flux2 inactive
Cc1cc(C(=O)NC(=S)Nc2ccccc2N2CCOCC2)ccc1[N+](=O)[O-]	KCC2 mod 5.37 | KCC2 sec1 inactive | KCC2 bumet counter 0.00996 | KCC2 secondary2 inactive | HEK counter1 inconclusive | KCC2 retest ouab inconclusive | HEK293 Tl flux2 inconclusive
